# An excerpt weighted towards active compounds, which were near 1.4% of everything screened.
# VLA-4 allo ag – allosterically activates the human VLA-4 integrin; P13612; activation, % at 10 µM (by protocol); AID 528; Jurkat cells, LDV-FITC binding, flow cytometry; 24,000 tested, under 10 active;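 active = fluorescent ligand binding to cells raised by more than 40% of the manganese-induced maximum; inconclusive = compound's own fluorescence above 85% of the ligand control signal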
# VLA-4 antagonist – inhibition of LDV-FITC ligand binding to human VLA-4 integrin | P13612 | Jurkat cells, LDV-FITC binding with Mn2+, flow cytometry; 100% = Mn2+-driven binding gain fully reversed | inhibition, % at 10 µM (by protocol) | 0.2% of 24,000 active;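 active = inhibition above 50%; inconclusive = compound itself fluorescent, judged against control cell fluorescence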
# FPRL1 ligand – ligands of human FPRL1, also counter-screen for FPR ligands | 0.3% of 24,000 active | AID 441 | inhibition, % (test concentration not listed) | FPRL1-expressing cells, fluorescent ligand binding inhibition, flow cytometry | P25090
# FPR binder – ligands of human FPR, also counter-screen for FPRL1 ligands; P21462; FPR-expressing cells, fluorescent ligand binding, flow cytometry; inhibition, % (concentration not given with the values); 0.74% of 24,000 active; AID 440
# Target sequence (P21462 whole entry, looked up): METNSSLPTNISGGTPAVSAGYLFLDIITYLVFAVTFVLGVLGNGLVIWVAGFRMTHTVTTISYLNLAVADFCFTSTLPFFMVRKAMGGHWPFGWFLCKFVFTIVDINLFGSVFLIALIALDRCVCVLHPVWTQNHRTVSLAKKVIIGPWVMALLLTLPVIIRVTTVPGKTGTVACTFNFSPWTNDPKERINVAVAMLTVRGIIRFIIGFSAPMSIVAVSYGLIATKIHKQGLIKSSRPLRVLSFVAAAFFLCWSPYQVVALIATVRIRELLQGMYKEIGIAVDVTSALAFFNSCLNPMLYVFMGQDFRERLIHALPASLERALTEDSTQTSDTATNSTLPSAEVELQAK
# Jurkat autofluor – autofluorescence counter-screen for VLA-4 integrin assays; Jurkat cells, compound autofluorescence, flow cytometry; active compounds read high; 1 = vehicle-only cell background; fluorescence ratio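 (tested at 10 µM compound in the well)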; 0.61% of 24,000 active; AID 576;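 active = fluorescence ratio above 2.44, which is 1 plus 3 SD of all ratios; inconclusive = signal too bright to measure linearly, ratio around 10 or more; inactive = fluorescence ratio below 2.44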;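 also: green fluorescence of cells measured with 488 nm excitation and 530 nm emission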
# Numbers stand for hits; . = inactive; ? = inconclusive; / = not tested or not shown. Rule as the data show it, unless noted: active = inhibition above about 30%; inconclusive = no clear call, values can overlap the other calls; inactive = below that.
SMILES,VLA-4 allo ag,VLA-4 antagonist,FPRL1 ligand,FPR binder,Jurkat autofluor
Cc1ccc(CNC(=O)CN2C(=O)COc3ccc(C)cc32)cc1,.,.,.,.,.
CCN(CC)S(=O)(=O)c1ccc(Nc2nc3ccccc3n3nnnc23)cc1,?,?,.,.,3.2
CC1=C(C(=O)OC(C)C)C(c2ccccn2)n2ncnc2N1 (stereo not given),.,.,.,.,.
C=CCOc1cccc(C2C(C(=O)c3ccco3)=C(O)C(=O)N2Cc2ccncc2)c1 (stereo not given),/,/,.,.,/
CCOC(=O)Cn1c(=O)oc2cc(S(=O)(=O)Nc3cc(OCC)ccc3OCC)ccc21,?,?,.,.,.
CCN(CC)c1ccc(C=N/C(C#N)=C(\N)C#N)cc1,?,?,68,.,5.9
N#CC1=C(N)OC2=C(CCC/C2=C/c2ccoc2)C1c1ccoc1 (stereo not given),.,.,.,.,2.5
CCC(=O)N1CCc2cc(S(=O)(=O)CCC(=O)O)ccc21,.,.,.,.,.
COc1ccc(NC(=O)C(c2ccc(C)cc2)N(C)C(=O)c2cnccn2)cc1 (stereo not given),.,.,38,.,.
O=C(c1ccco1)N1CCN(c2nc3ccccc3n3nnnc23)CC1,?,?,.,.,9.4
O=C(Cn1c(=O)oc2cc(S(=O)(=O)N3CCc4ccccc43)ccc21)N1CCCCC1,?,?,.,.,.
CC(C)N=c1cc2n(-c3ccc(Cl)cc3)c3ccccc3nc-2cc1Nc1ccc(Cl)cc1,?,?,.,.,3.9
COCCOC(=O)c1cc(C(=O)c2cc(F)ccc2O)coc1=N,?,?,.,.,4.1
COc1cc(NC(=O)c2ccc(COCC(F)(F)F)o2)cc(OC)c1OC,.,.,.,.,.
CCOC(=O)Cn1c(=O)oc2cc(S(=O)(=O)Nc3ccc(N(CC)CC)cc3C)ccc21,?,?,?,.,4.1
CCOC(=O)c1c(C)oc2c1c(C=NCC1CCCO1)c(O)c1ccccc12 (stereo not given),?,?,.,.,.
CN(C)CCCC1(c2ccc(F)cc2)OCc2cc(C#N)ccc21 (stereo not given),.,.,.,.,.
COc1ccc(C2C=C(c3ccc(Br)s3)Nc3ncnn32)cc1OC (stereo not given),?,?,.,.,3.3
CCCOc1ccc2oc(=O)c3c(c2c1)CCCN3C(=O)CN(C)Cc1ccccc1,?,?,.,.,.
CCCCCn1c2nc3ccccc3nc2c2c(=O)n(CC(C)C)cnc21,.,.,.,.,.
CCOC(=O)c1c(C)oc2c1c(C(c1ccncc1)N1CCOCC1)c(O)c1ccccc12 (stereo not given),.,.,.,.,.
CCC(=O)NC(C)C(c1cccs1)N1CCN(c2ccccc2)CC1 (stereo not given),.,.,47,.,.
Nc1nc2n(n1)C(c1ccccc1Cl)CC(c1ccc(F)cc1)N2 (stereo not given),?,?,.,.,2.7
Cc1cccc(-n2nc3c(c2NC(=O)c2ccco2)CSC3)c1C,.,.,.,96,.
Cc1cc(C)n(-c2nc3ccccc3nc2Nc2ccc3c(c2)OCO3)n1,?,?,.,.,.
SMILES,VLA-4 allo ag,VLA-4 antagonist,FPRL1 ligand,FPR binder,Jurkat autofluor
CC1CCc2nn(CC(=O)Nc3c(F)cc(F)cc3Br)cc2C1 (stereo not given),.,.,.,.,.
Cc1nc2cc(Cl)c(Cl)cc2nc1C,?,?,.,.,3.1
CCOCCCNS(=O)(=O)c1ccc2c(c1)oc(=O)n2CC(=O)OCC,?,?,.,.,2.5
CCN1C(=O)/C(=C2\SC(=S)N(CCCOC)C2=O)c2ccccc21,/,/,33,.,/
c1ccc2c(c1)nc(Nc1ccc3c(c1)OCO3)c1nnnn12,?,?,.,.,3.2
Cc1ccc(-n2c(SCC3CCCCO3)nnc2-c2ccco2)cc1 (stereo not given),.,.,.,.,.
CCOC(=O)Cn1nc(-c2ccc(Cl)cc2)cc1N,?,?,.,.,.
CN(C)c1ccc(C2C3C(=O)NC(=O)C3ON2c2ccc(Cl)cc2)cc1 (stereo not given),.,.,.,.,.
C/C(O)=c1/ccc2cccc3nc(C)nc1c23,?,?,.,.,3.5
CCOC(=O)c1c(C)oc2c1c1c(c3ccccc32)OCN(Cc2ccccn2)C1,.,79,/,/,.
Cc1nc(C)c(C(=O)C2=C(O)C(=O)N(CCCn3ccnc3)C2c2ccc(Cl)cc2)s1 (stereo not given),/,/,.,38,/
Cc1onc(-c2ccccc2)c1C(=O)Nc1cccc(C#N)c1,.,.,.,.,.
O=S1(=O)CC(N2CCCCC2)C(N2CCCCC2)C1 (stereo not given),.,.,.,.,.

# Source: PubChem (NMMLSC)
